# According to PubChem BioAssay AID1259336 (Sattelle Laboratory, UCL Respiratory, Division of Medicine, …, 2017):
# Unmarked numbers belong to inactive results. Activity calls are given as the source filed them. No stated cut-off is given here; in the data, active means log2 fold change growth below about -1.8; inactive means the rest.
# Experiment: C. elegans growth inhibition, whole organism, log2 fold change (AID 1259336);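 further: growth scored by imaging after five days at 20 °C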
# Conditions: anthelmintic screen, active compounds read low
row,SMILES,log2 fold change growth
1,O=C(NCCN1CCCC1)c1cc(NCCCCN2CCC(F)(F)CC2)nc2ccc(Cl)cc12,0.489
2,Cn1c(=O)c2c(S(C)(=O)=O)snc2n(C)c1=O,0.155
3,CC(=O)NC[C@H]1CN(c2ccc(-c3ccc(CO)cc3)c(F)c2)C(=O)O1,0.592
4,O=C(NCCc1ccn(-c2ccccc2)n1)C1CCCCC1,0.0936
5,FC(F)(F)c1cccc(-c2nc3c(NCc4ccncc4)nccc3[nH]2)c1,0.0714
6,COC(=O)C1=C(C)NC(C)=C(C(=O)OC(C)C)[C@H]1c1cccc2nonc12,-2.22 (active)
7,CC(=O)NC[C@H]1CN(c2ccc(N3CCSCC3)c(F)c2)C(=O)O1,0.00512
8,CCOc1ccccc1N[C@@H](C)C(=O)Nc1cc(C(F)(F)F)ccc1N1CCOCC1,-1.5
9,O=C(Nc1ccc(N2CCNCC2)cc1)c1ccn2ncc(-c3cccc(Cl)c3)c2n1,-0.0705
10,COc1ccccc1OCCCCn1c(C2CC2)nc2ccccc21,0.559
11,Cc1cc(Cl)ccc1NC(=O)CCc1ccc(S(=O)(=O)NCC(C)C)cc1,-0.221
12,CC(C)n1ncc2c(C(=O)NC[C@@H](c3cccs3)N3CCOCC3)cc(-c3ccccc3)nc21,-2.7 (active)
13,C[C@H](C(N)=O)N1CCCC[C@H]1c1ccc(OCc2cccc(F)c2)cc1,-0.0659
14,CC(=O)NC[C@@H]1CN(c2ccc(N3CCOCC3)c(F)c2)C(=O)O1,-0.257
15,c1ccc(Oc2ccc(-c3cc(C4CCOCC4)[nH]n3)cc2)cc1,-0.254
16,COc1ccc(OC)c(NCc2ccc3nc(N)nc(N)c3c2Cl)c1,0.162
17,CC(C)[C@@H](C(=O)Nc1ccc(S(=O)(=O)N(C)C)cc1)c1ccc(Cl)cc1,-5.06 (active)
18,Cc1ccc(S(=O)(=O)Nc2ccc(CN3CCN(C(=O)c4cccc(C#N)c4)CC3)cc2)cc1,0.152
19,CCc1c(C)nc(-n2nc(C)cc2NC(=O)c2ccccc2SC)[nH]c1=O,-0.0348

row,SMILES,log2 fold change growth
1,NS(=O)(=O)c1cncc(-c2ccc3nccc(-c4cn[nH]c4)c3n2)c1,-0.501
2,C[C@H]1COc2c(N3CCN(C)CC3)c(F)cc3c(=O)c(C(=O)O)cn1c23,0.473
3,c1ccc(-c2nc(NC3CCCCC3)cc(C3CC3)n2)nc1,-0.0356
4,CC[C@H](Sc1nc2ccccc2o1)C(=O)Nc1nccs1,-0.397
5,CC(C)(C)n1nc(Cc2cccc3ccccc23)c2c(N)ncnc21,-0.527
6,Cc1cc(=O)[nH]c(-n2nc(C)cc2C)n1,0.36
7,COc1ccc(C2=NN(C3CCCCCC3)C(=O)[C@@H]3CC=CC[C@H]23)cc1OCCCCOc1ccc(-c2nn[nH]n2)cc1,-0.0946
8,COc1cc(C2=NCCN2)cc2cc(-c3ccc(C4=NCCN4)cc3)oc12,0.303
9,Cn1ccnc1CNCCS(=O)(=O)c1cccc(Nc2ccc(-c3cccc(F)c3)cn2)c1,0.155
10,COc1ccc(-c2nc(-c3cccc(NC(=O)Cc4ccc(F)cc4)c3)no2)cc1OC,-0.107
11,CC(C)(C)n1nc(Cc2ccc(F)c(Cl)c2)c2c(N)ncnc21,-1.01
12,Cc1ccc(NC(=O)c2nc[nH]c2C(=O)Nc2nc3ccccc3[nH]2)c(C)c1,-0.815
13,O=C1[C@@H](Oc2ccccc2)[C@@H](c2ccc(Cl)cc2)N1CCn1cnc2c(NCc3ccccc3)ncnc21,-0.167
14,Cc1cc(Cl)c(S(=O)(=O)N2CCCC2)cc1OCC(=O)NC1CCCCC1,-0.00734
15,COc1ccc(C(=N)N)cc1-c1cn(-c2ccc(C(=N)N)cc2)nn1,-0.0296
16,CCCn1c(CNc2ccccc2O)nc2ccccc21,0.228
17,O=C1Nc2ccc(Br)cc2[C@@]12NCCc1c2[nH]c2ccccc12,-0.19
18,COc1cc(OC)cc(C(=O)NC[C@H]2Cc3cc(Cl)cc(-c4ccncc4)c3O2)c1,-1.17
19,CCCCc1ccc(NC(=O)Nc2ccc(O[C@H]3CCCC[C@@H]3N(C)c3ccccc3)c(F)c2)cc1,-0.0752
